{"source": "PubChem BioAssay (Tox21)", "note": "Records with an inconclusive call do not appear. Entries that show only a call come without a potency. The source made the active and inactive calls. The call rests on the fitted dose curve; in most records, active means well fitted curve in the direction sought with a large enough effect in the repeat runs; inconclusive means weak or mixed curves; inactive means no such curve, though single readings can be large; an effect the other way counts as inactive or inconclusive. Potency means the concentration at half of the fitted maximal effect. Wherever Cytotoxicity is given: nearly all actives have a fitted effect of over 45% in size. Wherever activity change, negative = cytotoxic is given: nearly all actives have a fitted effect of over 55% in size.", "data": [{"experiment": "A CellTox Green Cytotoxicity Assay to monitor cytotoxicity in HepG2 cells - 16 hour (AID 1224876); further: nearly all actives have a fitted effect of over 45% in size", "conditions": "CellTox Green fluorescence; series mostly up to 76.8 µM", "procedure,_shortened": "(§1)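 First, HepG2 cells (600/well) mixed with reagent were plated; second, after 5 h at 37 C they received compounds via pintool; third, fluorescence was measured at 0 h through 40 h at 8 h intervals.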", "values": [{"smiles": "BrCCCCCCBr", "Potency": "inactive"}, {"smiles": "Nc1cnn(-c2ccccc2)c(=O)c1Cl", "Potency": "inactive"}, {"smiles": "Fc1cc(Br)ccc1CBr", "Potency": "inactive"}, {"smiles": "Nc1cc2c3c(c1)C(c1ccccc1)=N[C@@H](NC(=O)c1cccnc1)C(=O)N3CC2", "Potency": "inactive"}, {"smiles": "O=[N+]([O-])c1cc(Cl)c(Cl)c(Cl)c1", "Potency": "inactive"}, {"smiles": "CCCSC(=O)N(CCC)CCC", "Potency": "inactive"}, {"smiles": "Cc1cc(C)c(C(=O)P(=O)(C(=O)c2c(C)cc(C)cc2C)c2ccccc2)c(C)c1", "Potency": "inactive"}, {"smiles": "CC(Oc1ccc(Oc2ncc(C(F)(F)F)cc2Cl)cc1)C(=O)O", "note": "(stereo unspecified)", "Potency": "inactive"}, {"smiles": "Cc1coc2c1CCC(C)C2", "note": "(stereo unspecified)", "Potency": "inactive"}, {"smiles": "CC(N)=S", "Potency": "inactive"}, {"smiles": "CCN(CC)CCOC(=O)C(C)(c1ccccc1)c1ccccc1", "Potency": "inactive"}, {"smiles": "O=C1c2ccccc2C(=O)c2ccccc21", "cytotoxicity increase": "8.1% [at 15.8 µM] (inactive)"}, {"smiles": "CCCCC(=O)Cl", "Potency": "inactive"}, {"smiles": "CCC(=O)C(CCN(C)C)(c1ccccc1)c1ccccc1", "Potency": "inactive"}, {"smiles": "c1cc2c(c(N3CCNCC3)c1)OCCO2", "Potency": "inactive"}, {"smiles": "CCCSC(=O)Cl", "Potency": "inactive"}, {"smiles": "N#CC(CCc1ccc(Cl)cc1)(Cn1cncn1)c1ccccc1", "note": "(stereo unspecified)", "Potency": "21.9 µM (active)"}, {"smiles": "CCOC(=O)NC(=S)Nc1ccccc1NC(=S)NC(=O)OCC", "Potency": "inactive"}, {"smiles": "ClC(Cl)Br", "Potency": "inactive"}, {"smiles": "C(CCOCC1CO1)COCC1CO1", "note": "(stereo unspecified)", "Potency": "inactive"}, {"smiles": "OC(c1ccccc1)(c1ccccc1)C1CCNCC1", "Potency": "inactive"}, {"smiles": "CCN(CC)C(=O)[C@@H]1C=C2c3cccc4[nH]cc(c34)C[C@H]2N(C)C1", "Potency": "inactive"}, {"smiles": "NC(=S)C(N)=S", "Potency": "inactive"}, {"smiles": "CNC(=O)O/N=C(\\C)SC", "Potency": "0.219 µM (active)"}, {"smiles": "N#CCBr", "Potency": "inactive"}, {"smiles": "CCCCCCI", "Potency": "inactive"}, {"smiles": "CC(CC(C#N)(c1ccccc1)c1ccccc1)N(C)C", "note": "(stereo unspecified)", "Potency": "inactive"}, {"smiles": "CS(=O)(=O)c1cc(C(F)(F)F)ccc1C(=O)c1cnoc1C1CC1", "Potency": "inactive"}, {"smiles": "C[C@]1(O)CC[C@H]2[C@@H]3CCC4=CC(=O)CC[C@]4(C)[C@@]3(F)[C@@H](O)C[C@@]21C", "Potency": "inactive"}, {"smiles": "O=C(Oc1ccc(Br)cc1)N1CCN2CCC1CC2", "Potency": "inactive"}, {"smiles": "COc1cc2c(cc1OC)[C@@]13CCN4CC5=CCO[C@H]6CC(=O)N2[C@H]1[C@H]6[C@H]5C[C@H]43", "Potency": "inactive"}, {"smiles": "CCCCCCBr", "Potency": "inactive"}, {"smiles": "CCN(CC)C(C)C(=O)c1ccccc1", "note": "(stereo unspecified)", "Potency": "inactive"}, {"smiles": "O=NN1CCCCC1", "Potency": "inactive"}, {"smiles": "CN(N=O)C(N)=O", "Potency": "inactive"}, {"smiles": "OCCSCSCCO", "Potency": "inactive"}, {"smiles": "CCCCOC(=O)[C@@H](C)Oc1ccc(Oc2ccc(C#N)cc2F)cc1", "Potency": "inactive"}]}, {"experiment": "qHTS RealTime-Glo MT Cell Viability Assay in HepG2 cells - 32 hour (AID 1224877)", "conditions": "RealTime-Glo luminescence; series mostly up to 76.8 µM", "procedure,_shortened": "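Viability was tracked continuously by NanoLuc luminescence from prosubstrate reduced by living HepG2 cells, at successive time points over 40 h of compound exposure. Cells with reagent were preincubated 5 h at 37 °C before compound addition.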", "values": [{"smiles": "BrCCCCCCBr", "Potency": "inactive"}, {"smiles": "Nc1cnn(-c2ccccc2)c(=O)c1Cl", "Potency": "inactive"}, {"smiles": "Fc1cc(Br)ccc1CBr", "Potency": "inactive"}, {"smiles": "Nc1cc2c3c(c1)C(c1ccccc1)=N[C@@H](NC(=O)c1cccnc1)C(=O)N3CC2", "Potency": "inactive"}, {"smiles": "O=[N+]([O-])c1cc(Cl)c(Cl)c(Cl)c1", "Potency": "inactive"}, {"smiles": "CCCSC(=O)N(CCC)CCC", "Potency": "inactive"}, {"smiles": "CC(Oc1ccc(Oc2ncc(C(F)(F)F)cc2Cl)cc1)C(=O)O", "note": "(stereo unspecified)", "Potency": "inactive"}, {"smiles": "Cc1coc2c1CCC(C)C2", "note": "(stereo unspecified)", "Potency": "inactive"}, {"smiles": "CC(N)=S", "Potency": "inactive"}, {"smiles": "CCN(CC)CCOC(=O)C(C)(c1ccccc1)c1ccccc1", "Potency": "inactive"}, {"smiles": "O=C1c2ccccc2C(=O)c2ccccc21", "activity change, negative = cytotoxic": "1.27% [at 15.8 µM] (inactive)"}, {"smiles": "CCCCC(=O)Cl", "Potency": "inactive"}, {"smiles": "CCC(=O)C(CCN(C)C)(c1ccccc1)c1ccccc1", "Potency": "inactive"}, {"smiles": "c1cc2c(c(N3CCNCC3)c1)OCCO2", "Potency": "inactive"}, {"smiles": "CCOC(=O)NC(=S)Nc1ccccc1NC(=S)NC(=O)OCC", "Potency": "inactive"}, {"smiles": "ClC(Cl)Br", "Potency": "inactive"}, {"smiles": "C(CCOCC1CO1)COCC1CO1", "note": "(stereo unspecified)", "Potency": "inactive"}, {"smiles": "OC(c1ccccc1)(c1ccccc1)C1CCNCC1", "Potency": "inactive"}, {"smiles": "CCN(CC)C(=O)[C@@H]1C=C2c3cccc4[nH]cc(c34)C[C@H]2N(C)C1", "Potency": "inactive"}, {"smiles": "NC(=S)C(N)=S", "Potency": "inactive"}, {"smiles": "CNC(=O)O/N=C(\\C)SC", "Potency": "inactive"}, {"smiles": "N#CCBr", "Potency": "inactive"}, {"smiles": "CCCCCCI", "Potency": "34.7 µM (active)"}, {"smiles": "CC(CC(C#N)(c1ccccc1)c1ccccc1)N(C)C", "note": "(stereo unspecified)", "Potency": "inactive"}, {"smiles": "CS(=O)(=O)c1cc(C(F)(F)F)ccc1C(=O)c1cnoc1C1CC1", "Potency": "inactive"}, {"smiles": "O=C(Oc1ccc(Br)cc1)N1CCN2CCC1CC2", "Potency": "inactive"}, {"smiles": "COc1cc2c(cc1OC)[C@@]13CCN4CC5=CCO[C@H]6CC(=O)N2[C@H]1[C@H]6[C@H]5C[C@H]43", "Potency": "inactive"}, {"smiles": "CCCCCCBr", "Potency": "inactive"}, {"smiles": "CCN(CC)C(C)C(=O)c1ccccc1", "note": "(stereo unspecified)", "Potency": "inactive"}, {"smiles": "O=NN1CCCCC1", "Potency": "inactive"}, {"smiles": "CN(N=O)C(N)=O", "Potency": "inactive"}, {"smiles": "OCCSCSCCO", "Potency": "inactive"}, {"smiles": "CCCCOC(=O)[C@@H](C)Oc1ccc(Oc2ccc(C#N)cc2F)cc1", "Potency": "inactive"}]}, {"experiment": "A CellTox Green Cytotoxicity Assay to monitor cytotoxicity in HepG2 cells - 24 hour (AID 1224878)", "conditions": "CellTox Green fluorescence; series mostly up to 76.8 µM", "procedure,_shortened": "as §1", "values": [{"smiles": "BrCCCCCCBr", "Potency": "inactive"}, {"smiles": "Nc1cnn(-c2ccccc2)c(=O)c1Cl", "Potency": "inactive"}, {"smiles": "Fc1cc(Br)ccc1CBr", "Potency": "inactive"}, {"smiles": "Nc1cc2c3c(c1)C(c1ccccc1)=N[C@@H](NC(=O)c1cccnc1)C(=O)N3CC2", "Potency": "inactive"}, {"smiles": "O=[N+]([O-])c1cc(Cl)c(Cl)c(Cl)c1", "Potency": "inactive"}, {"smiles": "CCCSC(=O)N(CCC)CCC", "Potency": "inactive"}, {"smiles": "Cc1cc(C)c(C(=O)P(=O)(C(=O)c2c(C)cc(C)cc2C)c2ccccc2)c(C)c1", "Potency": "inactive"}, {"smiles": "CC(Oc1ccc(Oc2ncc(C(F)(F)F)cc2Cl)cc1)C(=O)O", "note": "(stereo unspecified)", "Potency": "inactive"}, {"smiles": "Cc1coc2c1CCC(C)C2", "note": "(stereo unspecified)", "Potency": "inactive"}, {"smiles": "CC(N)=S", "Potency": "inactive"}, {"smiles": "O=C1c2ccccc2C(=O)c2ccccc21", "cytotoxicity": "6.42% [at 15.8 µM] (inactive)"}, {"smiles": "CCCCC(=O)Cl", "Potency": "inactive"}, {"smiles": "CCC(=O)C(CCN(C)C)(c1ccccc1)c1ccccc1", "Potency": "inactive"}, {"smiles": "c1cc2c(c(N3CCNCC3)c1)OCCO2", "Potency": "inactive"}, {"smiles": "CCCSC(=O)Cl", "Potency": "inactive"}, {"smiles": "N#CC(CCc1ccc(Cl)cc1)(Cn1cncn1)c1ccccc1", "note": "(stereo unspecified)", "Potency": "21.9 µM (active)"}, {"smiles": "CCOC(=O)NC(=S)Nc1ccccc1NC(=S)NC(=O)OCC", "Potency": "inactive"}, {"smiles": "ClC(Cl)Br", "Potency": "inactive"}, {"smiles": "C(CCOCC1CO1)COCC1CO1", "note": "(stereo unspecified)", "Potency": "inactive"}, {"smiles": "OC(c1ccccc1)(c1ccccc1)C1CCNCC1", "Potency": "inactive"}, {"smiles": "CCN(CC)C(=O)[C@@H]1C=C2c3cccc4[nH]cc(c34)C[C@H]2N(C)C1", "Potency": "inactive"}, {"smiles": "NC(=S)C(N)=S", "Potency": "inactive"}, {"smiles": "CNC(=O)O/N=C(\\C)SC", "Potency": "inactive"}, {"smiles": "N#CCBr", "Potency": "inactive"}, {"smiles": "CCCCCCI", "Potency": "inactive"}, {"smiles": "CC(CC(C#N)(c1ccccc1)c1ccccc1)N(C)C", "note": "(stereo unspecified)", "Potency": "inactive"}, {"smiles": "CS(=O)(=O)c1cc(C(F)(F)F)ccc1C(=O)c1cnoc1C1CC1", "Potency": "inactive"}, {"smiles": "C[C@]1(O)CC[C@H]2[C@@H]3CCC4=CC(=O)CC[C@]4(C)[C@@]3(F)[C@@H](O)C[C@@]21C", "Potency": "inactive"}, {"smiles": "O=C(Oc1ccc(Br)cc1)N1CCN2CCC1CC2", "Potency": "inactive"}, {"smiles": "COc1cc2c(cc1OC)[C@@]13CCN4CC5=CCO[C@H]6CC(=O)N2[C@H]1[C@H]6[C@H]5C[C@H]43", "Potency": "inactive"}, {"smiles": "CCCCCCBr", "Potency": "inactive"}, {"smiles": "CCN(CC)C(C)C(=O)c1ccccc1", "note": "(stereo unspecified)", "Potency": "inactive"}, {"smiles": "O=NN1CCCCC1", "Potency": "inactive"}, {"smiles": "CN(N=O)C(N)=O", "Potency": "inactive"}, {"smiles": "OCCSCSCCO", "Potency": "inactive"}, {"smiles": "CCCCOC(=O)[C@@H](C)Oc1ccc(Oc2ccc(C#N)cc2F)cc1", "Potency": "inactive"}]}]}
